A short description of assay [1]: Primary qHTS for inhibitors of nuclear receptor binding SET domain protein 2 (NSD2) in an isogenic RCH-ACV NSD2 p.E1099K mutant (9B) (AID 1645876). Further: nearly all actives have a fitted effect of over 70% in size. Further: potency means the concentration at half of the fitted maximal effect. Conditions: RCH-ACV NSD2 E1099K (9B) viability, CellTiter-Glo, 72 h; series mostly up to 44.9 µM. On the technique in general: In qHTS, concentration-response curves come from the screen itself.
The nature of assay [2]: Primary qHTS for inhibitors of nuclear receptor binding SET domain protein 2 (NSD2) in an RCH-ACV wild type WT cells (2C) (AID 1645877). Further: nearly all actives have a fitted effect of over 70% in size. Further: potency means the concentration at half of the fitted maximal effect. Conditions: RCH-ACV (leukaemia line) NSD2 WT (2C) viability, CellTiter-Glo, 72 h; series mostly up to 44.9 µM.
Assay [3] has as its target Glutathione peroxidase 1 (Homo sapiens) (UniProt P07203). Briefly: Primary qHTS Assay for Inhibitors of Recombinant Selenoprotein Glutathione Peroxidase 1 (GPX1) (AID 1845191). Further: nearly all actives have a fitted effect of over 65% in size. On activity, negative = inhibition: on the % scale 0 is the no-effect control and ±100 the full control effect. Conditions: recombinant GPX1, GR-coupled NADPH fluorescence, 15 min; series mostly up to 48.8 µM. Summed up: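 GR-coupled assay: compounds preincubated 30 min at room temperature with GPX1, then reaction started with CHP; final 10 nM GPX1, 1 mM GSH, 0.5 mM CHP, 0.5 mM NADPH, 100 nM GR, 0.01% BSA, pH 7.5 Tris buffer. NADPH fluorescence (340/450 nm) read at 0 and 15 min.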

Assay [4] in a line: qHTS drug screen for cell cycle checkpoint inhibitors in PARPi-resistant BRCA-mutant ovarian cancer cell lines. (AID 1963452; calls by dose curve). Conditions: PEO1/OlaR viability, CellTiter-Glo luminescence, 96 h, stronger effect = lower value. Summed up: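 PEO1, PEO4 and PEO1/OlaR ovarian cancer cells, 600 per well, exposed 96 h at 37C to a dilution series. Viability read by CellTiter-Glo luminescence, normalized to DMSO and empty wells; activity summarized as Z-AUC.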

Assay [5] can be described thus: Confirmation and Secondary Assay for Modulators of Hemoglobin Beta Chain Splicing at IVS2 654 locus (AID 910).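 Further: HeLa cells stably carrying EGFP split by mutant beta-globin IVS2-654 intron; % of control where 0% means no effect.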 Conditions: HeLa EGFP-654 splicing reporter, GFP fluorescence, 48 h; series mostly up to 46.1 µM. The essentials:
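HeLa cells stably expressing EGFP interrupted by β-globin IVS2-654 intron, seeded overnight in Opti-MEM/2% FCS, then treated 2 days at 37 °C. Restored splicing read as total peak GFP intensity per well by laser scanning cytometry (488 nm excitation, 500–520 nm emission); 500 nM antisense PNA as control.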

A short description of assay [6]: Confirmation and Secondary Assay for Modulators of Hemoglobin Beta Chain Splicing at IVS2 705 locus (AID 930).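 Further: HeLa cells stably expressing the EGFP-705 splicing reporter; % of control where 0% means no effect.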 Conditions: HeLa EGFP-705 splicing reporter, GFP fluorescence, 48 h; series mostly up to 46.1 µM. The essentials: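 Restored EGFP fluorescence after 2-day compound exposure reports splicing correction in IVS2-705 EGFP reporter HeLa cells; positive control was 500 nM splice-blocking PNA oligo. Signal measured as well total peak GFP intensity (488 nm excitation).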

In assay [7] the target is Rap guanine nucleotide exchange factor 3 (Homo sapiens) (UniProt O95398). As to the kind of experiment: Confirmatory qHTS for antagonist of cAMP-regulated guanine nucleotide exchange factor 3 (EPAC1) (AID 1645880). Further: nearly all actives have a fitted effect of over 55% in size. Further: potency means the concentration at half of the fitted maximal effect.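 On activity, negative = inhibition: plate controls were DMSO only for no effect and full effect of the ATA control for full effect.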 Conditions: EPAC1 Rap1B-BODIPY-GDP exchange, fluorescence; series mostly up to 115 µM. The essentials:
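Nucleotide exchange uses 100 nM EPAC1, 250 nM RAP1B-BODIPY-GDP and 50 uM GDP, with compounds in a concentration-titration series. After 5 min at room temperature, fluorescence (480 nm ex/540 nm em) is read every 5 min for 30 min. Data are normalized to control ATA and DMSO.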

Assay [8] has the same target. As to the kind of experiment: Confirmatory qHTS for agonist of cAMP-regulated guanine nucleotide exchange factor 3 (EPAC1) (AID 1645881).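 Further: EPAC1 catalysed release of BODIPY-GDP from Rap1B seen as fluorescence loss; nearly all actives have a fitted effect of over 75% in size.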 Conditions: EPAC1 Rap1B BODIPY-GDP exchange fluorescence, 100% = cAMP control response; series mostly up to 154 µM.
The target in assay [9] is Rap guanine nucleotide exchange factor 4 (Homo sapiens) (UniProt Q8WZA2). Briefly: Confirmatory qHTS for agonist of cAMP-regulated guanine nucleotide exchange factor 4 (EPAC2) (AID 1645884).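 Further: nucleotide exchange releases bodipy-GDP from Rap1 and this lowers its fluorescence; on the % scale 0 is the no-effect control and ±100 the full control effect; nearly all actives have a fitted effect of over 65% in size.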 Conditions: EPAC2 GEF activity, Rap1B-BODIPY-GDP fluorescence, percent relative to cAMP agonist control; series mostly up to 154 µM.
Rap guanine nucleotide exchange factor 4 (Homo sapiens), sequence (Q8WZA2 whole entry, looked up): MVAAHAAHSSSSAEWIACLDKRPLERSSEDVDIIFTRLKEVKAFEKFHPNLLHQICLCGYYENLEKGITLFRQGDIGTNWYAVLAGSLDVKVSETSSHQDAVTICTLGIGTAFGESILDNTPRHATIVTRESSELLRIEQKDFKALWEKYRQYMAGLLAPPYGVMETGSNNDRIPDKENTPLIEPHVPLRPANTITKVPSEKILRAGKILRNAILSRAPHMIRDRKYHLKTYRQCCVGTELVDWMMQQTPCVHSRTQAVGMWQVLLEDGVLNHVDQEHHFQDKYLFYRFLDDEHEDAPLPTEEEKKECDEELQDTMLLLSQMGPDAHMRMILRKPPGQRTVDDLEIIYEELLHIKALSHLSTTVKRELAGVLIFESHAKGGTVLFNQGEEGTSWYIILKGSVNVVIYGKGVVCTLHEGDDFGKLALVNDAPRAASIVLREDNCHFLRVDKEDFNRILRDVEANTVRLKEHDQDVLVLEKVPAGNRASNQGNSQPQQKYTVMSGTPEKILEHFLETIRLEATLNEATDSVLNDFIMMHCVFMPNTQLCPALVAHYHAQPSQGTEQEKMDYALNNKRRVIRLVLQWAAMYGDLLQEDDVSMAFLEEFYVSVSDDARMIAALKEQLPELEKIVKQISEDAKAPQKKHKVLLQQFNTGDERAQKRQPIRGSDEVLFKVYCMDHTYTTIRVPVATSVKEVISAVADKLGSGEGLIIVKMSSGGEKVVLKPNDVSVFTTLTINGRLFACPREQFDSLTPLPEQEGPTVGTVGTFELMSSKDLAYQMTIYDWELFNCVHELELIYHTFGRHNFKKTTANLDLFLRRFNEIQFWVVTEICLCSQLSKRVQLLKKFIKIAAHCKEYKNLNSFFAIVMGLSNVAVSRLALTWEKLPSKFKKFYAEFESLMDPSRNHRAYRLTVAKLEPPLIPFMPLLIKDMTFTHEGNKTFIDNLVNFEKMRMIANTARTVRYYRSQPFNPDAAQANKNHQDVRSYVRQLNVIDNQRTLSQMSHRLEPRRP
The target is the same in assay [10]. Briefly: Confirmatory qHTS for antagonist of cAMP-regulated guanine nucleotide exchange factor 4 (EPAC2) (AID 1645885). Further: nearly all actives have a fitted effect of over 25% in size. Further: potency means the concentration at half of the fitted maximal effect. Conditions: EPAC2 Rap1B-BODIPY-GDP exchange fluorescence, biochemical; series mostly up to 114 µM.
The target in assay [11] is Cytochrome P450 2C9 (Homo sapiens) (UniProt P11712). As to the kind of experiment: qHTS Assay for Inhibitors and Substrates of Cytochrome P450 2C9 (AID 883). Further: potency means the concentration at half of the fitted maximal effect; nearly all actives have a fitted effect of over 60% in size. Conditions: recombinant CYP2C9, luciferin-H luminescence, 60 min; series mostly up to 57.1 µM. Summed up: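 Human CYP2C9 (10nM) with Luciferin-H at 100uM (its KM) in 25mM KPO4; compound preincubated 10 min at 37C, then NADPH regeneration for 60 min at 37C. Luciferin read by luminescence after detection reagent; normalized to 57uM sulphaphenazole as full inhibition.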
Cytochrome P450 2C9 (Homo sapiens), sequence (P11712 whole entry, looked up): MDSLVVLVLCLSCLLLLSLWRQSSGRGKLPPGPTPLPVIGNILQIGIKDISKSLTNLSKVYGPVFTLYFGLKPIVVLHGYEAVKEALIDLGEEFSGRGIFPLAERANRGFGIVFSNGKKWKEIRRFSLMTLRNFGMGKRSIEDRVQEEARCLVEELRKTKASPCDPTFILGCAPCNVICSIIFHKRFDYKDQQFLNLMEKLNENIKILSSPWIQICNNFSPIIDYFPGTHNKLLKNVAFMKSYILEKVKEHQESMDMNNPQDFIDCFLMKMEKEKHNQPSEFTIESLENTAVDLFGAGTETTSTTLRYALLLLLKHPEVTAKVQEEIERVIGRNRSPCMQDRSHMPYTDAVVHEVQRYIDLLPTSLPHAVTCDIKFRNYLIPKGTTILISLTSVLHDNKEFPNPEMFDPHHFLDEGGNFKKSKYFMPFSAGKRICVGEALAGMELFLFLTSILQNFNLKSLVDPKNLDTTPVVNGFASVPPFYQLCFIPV

Assay [12] concerns the target Cytochrome P450 3A4 (Homo sapiens) (UniProt P08684). Briefly: qHTS Assay for Inhibitors and Substrates of Cytochrome P450 3A4 (AID 884). Further: nearly all actives have a fitted effect of over 50% in size. Further: potency means the concentration at half of the fitted maximal effect. Conditions: recombinant CYP3A4, Luciferin-PPXE luminescence; series mostly up to 57.1 µM. Summed up: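 20 nM human CYP3A4 with 25 uM Luciferin-PPXE (at KM) in 200 mM KPO4, preincubated 10 min with compound; NADPH regeneration started a 60 min RT reaction. Luciferin detected by luminescence, normalized to 57 uM ketoconazole as full inhibition.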

Assay [13] concerns the target Cytochrome P450 2D6 (Homo sapiens) (UniProt P10635). As to the kind of experiment: qHTS Assay for Inhibitors and Substrates of Cytochrome P450 2D6 (AID 891). Further: nearly all actives have a fitted effect of over 60% in size. Further: potency means the concentration at half of the fitted maximal effect. Conditions: recombinant CYP2D6, luciferin-ME EGE luminescence; series mostly up to 57.1 µM. Summed up: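 Human CYP2D6 (5 nM) with 30 uM Luciferin-ME EGE (at Km) in 100 mM KPO4, compound preincubated 10 min, then NADPH regeneration system for 60 min at room temperature. Luciferin read by luminescence; normalized to 1.43 uM quinidine.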

Assay [14] concerns the target Muscarinic acetylcholine receptor M1 (Rattus norvegicus) (UniProt P08482). Briefly: qHTS Assay for Antagonists of Acetylcholine Muscarinic M1 Receptor: Kinetic Measurement of Intracellular Calcium Response (AID 943).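 Further: Fluo-4 calcium signal as peak divided by basal fluorescence over 4 min; nearly all actives have a fitted effect of over 75% in size.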 Conditions: M1-expressing cells, kinetic intracellular calcium fluorescence; series mostly up to 35.3 µM. Summed up:
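CHO cells stably expressing rat M1 were loaded with no-wash Fluo-4 dye for 1 h at 37C, pre-incubated 10 min with compound, then challenged with EC80 carbachol (100 nM final); kinetic calcium read 4 min, peak/basal ratio.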

For assay [15] the target is unchanged. Briefly: qHTS Assay for Antagonists of Acetylcholine Muscarinic M1 Receptor: Measurement of IP-One Response (AID 944). Further: nearly all actives have a fitted effect of over 75% in size. Conditions: CHO-M1 cells, IP-One HTRF, antagonist mode; series mostly up to 46.1 µM. Summed up: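 CHO cells expressing rat M1 receptor, recovered overnight, were pre-incubated 10 min with compound, then stimulated 30 min with carbachol at EC80 (200 nM) in LiCl-containing buffer, pH 7.4. IP1 accumulation was read by HTRF (620/665 nm).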

Assay [16] deals with Cytochrome P450 2D6 (Homo sapiens) (UniProt P10635). As to the kind of experiment: Cytochrome P450 family 2 subfamily D member 6 (CYP2D6) small molecule antagonists: luciferase biochemical (cell-free) qHTS assay (AID 1645840; active means well fitted curve in the direction sought with a large enough effect in the repeat runs; an effect the other way counts as inactive or inconclusive; further: nearly all actives have a fitted effect of over 55% in size; further: potency means the concentration at half of the fitted maximal effect). Conditions: P450-Glo CYP2D6 enzyme, luciferin luminescence, 1 h; series mostly up to 57.4 µM. The essentials: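 P450-Glo luminescent screen: recombinant CYP2D6 enzyme–proluciferin substrate mix preincubated with compound 10 min at room temperature, then NADPH regeneration added for 1 h at room temperature. Detection reagent added for 20 min; luciferin light read as relative luminescence units.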
Cytochrome P450 2D6 (Homo sapiens), sequence (P10635 whole entry, looked up): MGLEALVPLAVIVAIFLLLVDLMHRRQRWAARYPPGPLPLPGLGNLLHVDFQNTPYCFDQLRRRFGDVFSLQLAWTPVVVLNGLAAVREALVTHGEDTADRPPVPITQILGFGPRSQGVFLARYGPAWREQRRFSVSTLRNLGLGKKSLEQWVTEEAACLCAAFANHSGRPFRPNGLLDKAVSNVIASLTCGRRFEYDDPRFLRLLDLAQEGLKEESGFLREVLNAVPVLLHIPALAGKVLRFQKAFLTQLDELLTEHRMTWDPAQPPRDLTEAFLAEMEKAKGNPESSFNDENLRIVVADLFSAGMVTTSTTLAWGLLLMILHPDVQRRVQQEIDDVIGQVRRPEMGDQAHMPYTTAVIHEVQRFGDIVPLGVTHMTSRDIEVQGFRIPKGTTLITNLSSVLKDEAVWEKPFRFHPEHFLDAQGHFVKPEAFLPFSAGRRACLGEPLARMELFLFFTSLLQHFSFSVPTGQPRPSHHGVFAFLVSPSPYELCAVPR

The target in assay [17] is Cytochrome P450 2C9 (Homo sapiens) (UniProt P11712). As to the kind of experiment: Cytochrome P450 family 2 subfamily C member 9 (CYP2C9) small molecule antagonists: luciferase biochemical (cell-free) qHTS assay (AID 1645842; active means well fitted curve in the direction sought with a large enough effect in the repeat runs; an effect the other way counts as inactive or inconclusive; further: on the % scale 0 is the no-effect control and ±100 the full control effect; nearly all actives have a fitted effect of over 55% in size). Conditions: P450-Glo CYP2C9 enzyme assay, luciferin luminescence; series mostly up to 57.4 µM. Summed up:
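Luminescence, after 20 min with luciferin detection reagent, reflected CYP2C9 turnover during a 1 h NADPH-driven reaction at 37C. Enzyme-substrate mix contained 0.4% bovine serum albumin and was preincubated with compound 10 min at room temperature.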

Assay [18] in a line: qHTS profiling for inhibitors of Plasmodium falciparum proliferation (AID 504749).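 Further: 0% = DMSO vehicle and full inhibition = artemisinin control; nearly all actives have a fitted effect of over 60% in size.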 Conditions: P. falciparum in erythrocytes, SYBR Green DNA, 72 h, at 12.8 µM (top of the series). The essentials: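 Readout was DNA-dye fluorescence from lysed cultures, ex 485/em 535 nm. Parasitized red cells had grown 72 h with compound; data scaled between 0.29 uM artemisinin and DMSO wells and corrected using vehicle-only plates.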

Assay [19] has as its target Alpha-galactosidase A (Homo sapiens) (UniProt P06280). As to the kind of experiment: Counterscreen for Glucocerebrosidase Inhibitors: qHTS Assay for Human alpha-Galactosidase at pH 4.5 (AID 992). Further: 0% is about no effect. Conditions: purified enzyme, fluorogenic substrate; series mostly up to 76.9 µM. Summed up: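 Read-out is 4-methylumbelliferone fluorescence (365 nm excitation, 440 nm emission) after a pH 10 NaOH/glycine stop. Reactions held 2 nM enzyme and 80 uM substrate at pH 4.5 for 20 min at room temperature.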
(A counterscreen serves to expose hits that act by an unwanted route or on another target.)

Each structure is given as a SMILES string. Several values for one entry are separate records, joined by “and”; a condition that tells them apart may be missing. Identical values can stand only once. Inconclusive results are not listed. Activity calls are given as the source filed them. Unless noted, the call rests on the fitted dose curve; in most records, active means well fitted curve in the direction sought with a large enough effect; inconclusive means small, poorly fitted or top-dose-only effect, or another doubt; inactive means no such curve, though single readings can be large; an effect the other way counts as inactive or inconclusive.

Cytochrome P450 3A4 (Homo sapiens), sequence (P08684 whole entry, looked up): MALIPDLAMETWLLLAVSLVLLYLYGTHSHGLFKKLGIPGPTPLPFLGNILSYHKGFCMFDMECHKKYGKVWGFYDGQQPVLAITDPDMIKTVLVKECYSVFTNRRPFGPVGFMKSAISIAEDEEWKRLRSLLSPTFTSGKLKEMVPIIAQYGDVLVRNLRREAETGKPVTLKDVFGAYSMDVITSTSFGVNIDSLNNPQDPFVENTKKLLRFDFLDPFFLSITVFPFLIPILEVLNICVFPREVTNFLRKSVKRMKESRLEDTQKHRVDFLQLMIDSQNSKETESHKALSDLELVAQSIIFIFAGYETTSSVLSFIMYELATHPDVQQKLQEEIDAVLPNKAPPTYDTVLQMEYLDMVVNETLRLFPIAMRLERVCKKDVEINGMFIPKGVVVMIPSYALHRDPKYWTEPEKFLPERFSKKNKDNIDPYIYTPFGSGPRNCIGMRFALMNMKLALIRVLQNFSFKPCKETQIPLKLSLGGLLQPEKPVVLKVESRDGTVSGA
Rap guanine nucleotide exchange factor 3 (Homo sapiens), sequence (O95398 whole entry, looked up): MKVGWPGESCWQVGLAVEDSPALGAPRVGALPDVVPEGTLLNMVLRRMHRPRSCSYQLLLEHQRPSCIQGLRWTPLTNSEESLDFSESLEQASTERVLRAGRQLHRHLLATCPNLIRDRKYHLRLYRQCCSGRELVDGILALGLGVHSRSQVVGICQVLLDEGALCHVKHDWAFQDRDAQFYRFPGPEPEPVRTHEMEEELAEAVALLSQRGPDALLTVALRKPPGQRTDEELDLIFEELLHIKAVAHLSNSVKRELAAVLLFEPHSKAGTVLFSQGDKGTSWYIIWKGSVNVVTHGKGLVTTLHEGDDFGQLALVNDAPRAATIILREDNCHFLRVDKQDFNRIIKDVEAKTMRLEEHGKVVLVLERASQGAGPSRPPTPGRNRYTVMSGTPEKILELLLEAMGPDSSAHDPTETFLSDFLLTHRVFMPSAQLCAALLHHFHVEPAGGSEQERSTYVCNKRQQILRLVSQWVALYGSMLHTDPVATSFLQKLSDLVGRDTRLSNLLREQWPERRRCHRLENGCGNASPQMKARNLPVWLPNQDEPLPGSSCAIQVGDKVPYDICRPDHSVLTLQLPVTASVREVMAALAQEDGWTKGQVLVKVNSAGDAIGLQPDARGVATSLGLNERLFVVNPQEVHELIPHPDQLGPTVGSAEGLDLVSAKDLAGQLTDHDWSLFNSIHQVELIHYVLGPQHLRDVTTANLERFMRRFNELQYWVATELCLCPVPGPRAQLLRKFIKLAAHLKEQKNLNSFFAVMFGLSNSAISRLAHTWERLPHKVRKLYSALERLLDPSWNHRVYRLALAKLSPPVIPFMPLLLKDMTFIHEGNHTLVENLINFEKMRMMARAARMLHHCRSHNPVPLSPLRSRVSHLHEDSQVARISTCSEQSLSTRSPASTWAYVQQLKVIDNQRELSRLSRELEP
Muscarinic acetylcholine receptor M1 (Rattus norvegicus), sequence (P08482 whole entry, looked up): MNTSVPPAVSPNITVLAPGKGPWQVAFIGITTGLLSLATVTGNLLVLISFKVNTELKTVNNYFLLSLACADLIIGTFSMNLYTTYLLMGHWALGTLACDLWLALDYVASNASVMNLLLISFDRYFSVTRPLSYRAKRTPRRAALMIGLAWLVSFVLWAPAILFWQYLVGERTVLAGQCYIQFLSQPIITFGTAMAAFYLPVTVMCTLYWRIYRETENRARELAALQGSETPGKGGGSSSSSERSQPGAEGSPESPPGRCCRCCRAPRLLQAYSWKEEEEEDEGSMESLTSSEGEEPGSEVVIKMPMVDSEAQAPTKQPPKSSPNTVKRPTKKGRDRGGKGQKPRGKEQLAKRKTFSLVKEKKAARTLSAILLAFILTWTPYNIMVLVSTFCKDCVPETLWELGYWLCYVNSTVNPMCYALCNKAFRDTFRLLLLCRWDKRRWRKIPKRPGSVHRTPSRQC
Glutathione peroxidase 1 (Homo sapiens), sequence (P07203 whole entry, looked up): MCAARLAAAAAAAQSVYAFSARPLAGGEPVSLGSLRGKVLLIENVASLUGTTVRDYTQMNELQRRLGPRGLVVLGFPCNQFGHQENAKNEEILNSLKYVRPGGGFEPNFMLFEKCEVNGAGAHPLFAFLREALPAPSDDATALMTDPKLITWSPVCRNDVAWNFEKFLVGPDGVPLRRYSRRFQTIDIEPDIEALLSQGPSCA
Alpha-galactosidase A (Homo sapiens), sequence (P06280 whole entry, looked up): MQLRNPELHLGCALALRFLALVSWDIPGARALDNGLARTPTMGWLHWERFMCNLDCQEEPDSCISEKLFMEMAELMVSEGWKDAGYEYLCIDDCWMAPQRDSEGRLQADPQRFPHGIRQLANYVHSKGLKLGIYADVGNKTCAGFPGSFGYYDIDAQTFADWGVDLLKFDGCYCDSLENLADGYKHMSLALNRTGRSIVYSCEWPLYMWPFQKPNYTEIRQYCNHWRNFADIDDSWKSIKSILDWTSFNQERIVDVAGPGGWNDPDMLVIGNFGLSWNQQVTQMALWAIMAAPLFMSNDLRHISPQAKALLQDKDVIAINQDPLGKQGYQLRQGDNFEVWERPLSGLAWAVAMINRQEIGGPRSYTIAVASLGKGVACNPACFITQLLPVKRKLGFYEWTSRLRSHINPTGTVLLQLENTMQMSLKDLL

On to `CC(C)(C)n1nc(-c2ccc(Cl)cc2)c2c(N)ncnc21`, for which the figures for the Potency in [1] and in [2] were 8.2 µM (active) and 16.4 µM (active), respectively. Also, in assay [3], the Potency result is “inactive”.
`CNC(=O)[C@H]1O[C@@H](n2cnc3c(NCc4cccc(I)c4)nc(Cl)nc32)[C@H](O)[C@@H]1O`: the Potency result in assay [1], in [2] and in [3] was “inactive” in each case. Moreover, the Z-AUC in assay [4] is 0.981 (inactive); in [4] (measured here: PEO1 parental Z-AUC), 0.685; in [4] (measured here: PEO4 Z-AUC), 0.71.
Turning to `CCCCC/C=C\C/C=C\C/C=C\C/C=C\CCCC(=O)O`, the outcome in assay [5], in assay [6], in assay [8] and in [9] was inactive. The Potency in assay [7] is 49.8 µM (active); in assay [10], 44.1 µM (active).
With `COC(=O)C1=C(C)NC(C)=C([N+](=O)[O-])[C@H]1c1ccccc1C(F)(F)F`, the Potency was 15.8 µM (active) and 2 µM (active) in assay [11]; 12.6 µM (active) in assay [12]; 39.3 µM (active) in assay [10]. The Potency entry in [13], in assay [14] and in assay [15] was “inactive” each time. In addition, the outcome in assay [8] and in assay [9] was inactive.
Regarding `COc1ccc2[nH]c(-c3ccccc3)c(CCNC(C)=O)c2c1`, the Potency result in assay [7] and in assay [10] was “inactive” each time. The result in assay [8] and in assay [9] was inactive.
Turning to `C[C@@H](C(=O)O)c1ccc(-c2ccccc2)c(F)c1`, the compound was classed as inactive in assay [5] and in assay [6]. In addition, the Potency result in assay [16] and in assay [17] was “inactive” throughout. Besides, the figures for the activity, negative = inhibition in assay [18] (parasite line A) and in [18] (parasite line B) were 6.83% (inactive) and 6.59% (inactive), respectively.
For `C[C@@H](/C=C\c1cccc(Oc2ccc(F)cc2)c1)N(O)C(N)=O`, the figures for the Potency in [12], in [13] and in assay [10] were 1.26 µM (active), 25.1 µM (active) and 44.1 µM (active), respectively. Further, the Potency entry in assay [14], in assay [15] and in [7] was “inactive” in each case. Also, the compound was called inactive in [19] and in [8].
On to `O=C1CC2(CCCC2)CC(=O)N1CCNC[C@H]1COc2ccccc2O1`, for which the Potency in [13] is 0.126 µM (active).
Turning to `Cc1nccn1CC1CCC2C(C1=O)c1ccccc1N2C` (stereo unspecified), the Potency in assay [16] was 12 µM (active). The Potency result in [17] is “inactive”.
Consider `C[C@@]12C(=O)OC(=O)[C@@]1(C)[C@@H]1CC[C@@H]2O1`, for which the Potency result in [7] and in assay [10] was “inactive” each time. Also, the outcome in assay [8] and in assay [9] was inactive.
With `CCOC(=O)[C@@]12C[C@@H]1/C(=N/O)c1ccccc1O2`, the Potency entry in [15], in [7] and in assay [10] was “inactive” each time. For the same compound, the result in assay [19], in [8] and in [9] was inactive.
`COc1cc(CNC(=O)CCCC/C=C\C(C)C)ccc1O`: the Potency in assay [11] was 2 µM (active) and 1.26 µM (active); in assay [12], 3.98 µM (active). In assay [7], the Potency entry is “inactive”. For the same compound, the compound was classed as inactive in assay [8] and in [9].
As for `CCn1ccnc1C[C@@H]1COc2ccccc2O1`, the Potency result in assay [12], in assay [15] and in [7] was “inactive” in each case. In addition, the Potency in assay [13] was 1.58 µM (active); in [10], 17.5 µM (active). In addition, the compound was classed as inactive in [8] and in assay [9].
